M1 ag parental – nonselective activator or artifact in parental CHO-K1 cells. activation, % at 3 µM. hit rate 0.48% among 360,000. Fluo-8 calcium fluorescence; scaled to maximal ATP response, vehicle zero; in the data active = activation above about 15%;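 note: untransfected CHO-K1 host cells lacking M1 receptor as counterscreen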
M1 ag – activates human CHRM1 receptor; activation, % at 3 µM; hit rate 0.33% among 360,000; P11229; CHO-K1 hM1, Fluo-8 calcium fluorescence, agonist mode; 0% DMSO, 100% acetylcholine EC100;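 active = activation above the run's mean compound activation plus 3 SD, cut at about 16% in these data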;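 note: peak over basal fluorescence ratio within a 140 s kinetic read after compound addition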
Target sequence (P11229 whole entry, looked up): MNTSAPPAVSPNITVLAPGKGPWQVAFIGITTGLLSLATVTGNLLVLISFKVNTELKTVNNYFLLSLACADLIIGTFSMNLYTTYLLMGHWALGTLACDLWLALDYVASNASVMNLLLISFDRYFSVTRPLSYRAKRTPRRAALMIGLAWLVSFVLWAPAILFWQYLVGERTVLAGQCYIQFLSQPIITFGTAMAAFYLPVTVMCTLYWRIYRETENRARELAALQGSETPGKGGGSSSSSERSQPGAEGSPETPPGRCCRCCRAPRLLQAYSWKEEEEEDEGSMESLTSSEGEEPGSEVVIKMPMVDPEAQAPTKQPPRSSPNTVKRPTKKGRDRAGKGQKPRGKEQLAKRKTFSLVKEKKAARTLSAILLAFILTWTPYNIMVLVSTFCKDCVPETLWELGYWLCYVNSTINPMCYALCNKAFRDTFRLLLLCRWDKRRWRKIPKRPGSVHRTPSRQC
CHO-K1 Ca antag – nonselective inhibitor or artifact in parental CHO-K1 cells | ATP-induced calcium, Fluo-8 fluorescence | inhibition, % at 3 µM | hit rate 0.6% among 360,000 | AID 602250;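 active = inhibition above a per-plate cutoff, the plate's mean sample inhibition plus 3 SD, cut at about 24% in these data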
CHO-K1 Ca PAM – M1 PAM counterscreen hit in parental CHO-K1 cells | ATP EC20, Fluo-8 calcium fluorescence; 0% at ATP EC20, 100% at ATP max | activation, % at 3 µM | hit rate 0.02% among 360,000 | AID 602247;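 active = activation above the run cutoff, the mean activation of all test compounds plus 3 SD, cut at about 40% in these data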;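 note: peak over basal fluorescence ratio in a 140 s read after ATP addition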
M1 PAM – potentiates human M1 receptor response to acetylcholine; P11229; CHO-K1 hM1, Fluo-8 calcium fluorescence, ACh EC20; 0% = ACh EC20, 100% = maximal ACh; activation, % at 3 µM; hit rate 0.088% among 360,000; AID 588819; in the data active = activation above about 19%, passing the limit was not always enough
M1 antag – blocks human M1 muscarinic receptor | hit rate 1.3% among 360,000 | inhibition, % at 3 µM | CHO-K1 hM1, Fluo-8 calcium fluorescence, ACh EC80 antagonist | P11229;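 active = percent inhibition above its own plate's cutoff, namely the mean of that plate's compound wells plus 3 SD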;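 note: peak over basal fluorescence ratio during 140 s after agonist addition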
Large screens that a line does not name were inactive. An excerpt weighted towards active compounds, which were near 2.3% of everything screened.

CCOC(=O)Cn1c(=O)oc2cc(S(=O)(=O)NCCc3ccc(C)cc3)ccc21	none
COCc1cn(CC(=O)c2sc(NC(=O)C(C)(C)C)nc2C)nn1	none (no result: M1 ag, M1 PAM, M1 antag)
COc1c(Cl)c(=O)oc2ccc(Cl)cc12	none
CCCCNC(=O)c1cnc(Cc2c[nH]c3ccccc23)c(I)c1	none
CC(=O)c1ccccc1OCCCCN1CCCCC1	M1 antag 59
Cc1ccc(S(=O)(=O)N2CCOCC2)cc1NC(=O)COc1ccc(C(=O)c2ccccc2)cc1	M1 ag parental 16.3, M1 antag 36.7
O=C(C1CCCCC1)N1CCC2CC1c1cc(-c3ccc4c(c3)OCO4)ccc12 (stereo not drawn)	M1 antag 35
CC1(C)CC(=O)c2ccc(OCc3ccc([N+](=O)[O-])cc3)cc2O1	CHO-K1 Ca antag 29.8
CN(C)C(CNc1ncnc2sc3c(c12)CCCCC3)c1ccco1 (stereo not drawn)	none
NNC(=O)CCN1CCN(C(c2ccccc2)c2ccccc2)CC1	M1 antag 61.3
CCN1C(=O)[C@H]2[C@@H](c3ccc(C(F)(F)F)cc3)N[C@]3(CCCN(Cc4ccco4)C3=O)[C@H]2C1=O	none
O=C(c1ccc(Cl)cc1)C1CCCN(Cc2ccc(Oc3ncccn3)cc2)C1 (stereo not drawn)	M1 antag 62.3
Cc1ccccc1NC(=O)NC(C)(C)CC(C)(C)C	M1 ag parental 19
COc1ccc(/C=C2\CCCC3C2=NN(C(=O)c2scnc2C)C3c2ccc(OC)c(OC)c2)cc1OC (stereo not drawn)	M1 ag parental 18.7
COCCN(Cc1ccc(C)cc1)C(=O)[C@H]1O[C@@H](n2cnc3c(N)ncnc32)[C@H](O)[C@@H]1O	none
C/C(=N\NC(=O)OC(C)(C)C)c1ccc(-n2ccnc2)cc1	none
CCOc1ccc(C(C)NC(=O)C2CCC2)cc1 (stereo not drawn)	CHO-K1 Ca antag 23.7
CC1(C)CN(Cc2ccccc2)C(=O)[C@H]1CC(=O)Nc1ccc(Br)cc1	none
O=C(c1ccc(CNS(=O)(=O)c2ccc(F)cc2)cc1)N1CCCCCC1	none
CCOC(=O)C(Cc1ccccc1)C(=O)Nc1ccc(N(CC)CC)cc1 (stereo not drawn)	M1 antag 33
CN(C)c1ccc(-c2ccnc3c2CC(C)(C(=O)Nc2ccc(Cl)c(C(F)(F)F)c2)O3)cc1 (stereo not drawn)	none
Cc1cc(C)n(-c2nc3c(c(=O)[nH]c(=O)n3C)n2CCc2ccccc2)n1	none
Cc1nc2c(OCc3ccc(OC(F)F)cc3)cccn2c1N(C)C(=O)CCC1CCCC1	none
COc1ccccc1OCCCCOc1ccccc1C(C)=O	none
O=C(NCc1cccc(Cl)c1)C1Cc2c(-c3ccccc3)ccnc2O1 (stereo not drawn)	none
CC(=O)n1cc([C@H]2C=C(C(N)=O)O[C@@H](OCc3ccc(CO)cc3)C2)c2ccccc21	M1 ag parental 19.8, M1 ag 22.8
Cc1ccc(N2C(=O)CSC2c2c(F)cccc2Cl)cc1 (stereo not drawn)	M1 antag 99
Cc1ccc2sc(N3CCN(CCNC(=O)c4ccco4)CC3)nc2c1C	M1 ag parental 20
COc1ccc(/C=C(\C#N)C(=O)NCc2cccnc2)cc1OC	none
Clc1ccccc1Nc1nc(NCC2CC2)nc2ccsc12	none
CCCC(=O)Nc1ccc(C(=O)N2CCCC2)cc1	CHO-K1 Ca antag 24
Cc1cccc(C(=O)NC(=S)NNC(=O)c2ccccc2Cl)c1	M1 ag parental 71.5, M1 ag 91.1
CC(=O)c1ccc(Nc2nc(CN)cs2)cc1	none
COc1ccc(CCC(=O)NCCS(=O)(=O)N2CCN(c3ccc(OC)cc3)CC2)cc1	M1 ag parental 15.2
CC1CCCN(CC(=O)Nc2ccc(S(=O)(=O)N3CCCC3)cc2)C1 (stereo not drawn)	M1 antag 67
COc1cc2c(cc1OC)C(=O)C(Br)CC2 (stereo not drawn)	none
O=C(Nc1ccc(OC(F)(F)F)cc1)Nc1cccc([N+](=O)[O-])c1	M1 ag parental 16
COc1ccc(-n2nnnc2CNC(=O)C2CC(=O)N(c3ccc(F)cc3)C2)cc1 (stereo not drawn)	CHO-K1 Ca antag 28
CC1(C(=O)NS(=O)(=O)c2ccc(Br)cc2)CCN1C(=O)Cc1ccsc1 (stereo not drawn)	none
COc1ccccc1NC(=O)CN(c1ccccc1)S(=O)(=O)c1ccccc1	none
CCOc1ccc(C(C)NC(=S)NCc2ccc(F)cc2)cc1 (stereo not drawn)	M1 ag parental 22.6
COc1ccc(S(=O)(=O)N(C)c2ccc(C(=O)N3CCC(C(N)=O)CC3)cc2)cc1	none
O=C(COc1ccc(Cl)cc1Cl)Nc1ccc(CN2CCOCC2)cc1	none
CCn1c(=O)cc(SCC(=O)Nc2cccnc2)c2ccccc21	CHO-K1 Ca antag 24.6
Cc1c(C(=O)NCC(c2ccco2)N2CCCC2)sc2ccccc12 (stereo not drawn)	none
Cn1c(N2CCCC2)nc2c1c(=O)n(Cc1ccc(Cl)cc1)c(=O)n2C	none
CCOC(=O)C1=C[C@@H](C2CCCCC2)N(S(=O)(=O)c2ccc([N+](=O)[O-])cc2)[C@H]1c1ccccc1	CHO-K1 Ca antag 27
c1ccc(-c2ccccc2OCCCCN2CCCCCC2)cc1	M1 antag 35
COC(=O)c1cc(Br)ccc1NC(=O)Nc1ccccc1	none
Cc1ccc(S(=O)(=O)N2CCOCC2)cc1C(=O)NCc1cccs1	CHO-K1 Ca antag 25
O=C(c1cnc2ccc3ccccc3c2c1)c1cc(F)ccc1O	CHO-K1 Ca PAM 40.3
C[N+](C)(C)CCN(Cc1ccc(Cl)cc1)c1ccccn1	M1 ag 19, M1 antag 26
CC(C)(C)C(=O)c1c(N)[nH]c(C(=O)c2ccccc2)c1-c1c(F)cccc1F	none (no result: M1 ag, M1 PAM, M1 antag)
Cc1cc(NC(=O)Nc2ccccc2F)ccc1Br	CHO-K1 Ca antag 25
O=C(/C=C/[C@H]1O[C@@H](n2ccc(=O)[nH]c2=O)[C@H](O)[C@@H]1O)NCCN1CCOCC1	none
CCn1c(SCC(=O)NCCc2ccc(F)cc2)nnc1-c1cccs1	CHO-K1 Ca antag 25.9
Cc1ccc(OCC(=O)Nc2cccc(S(=O)(=O)N3CCCC3)c2)cc1C	none
CCCCNC(=S)N/N=C1\C(=O)c2cccc3cccc1c23	CHO-K1 Ca antag 25
COc1cccc(N2CCN(C(=O)C3CCN(C(=O)Nc4ccccc4)CC3)CC2)c1	none
CCCC(=O)OCC(=O)Nc1ccc([N+](=O)[O-])cc1C#N	CHO-K1 Ca antag 26

High-throughput results deposited in PubChem by The Scripps Research Institute Molecular Screening Center.
